The whole screen tested about 5,600 compounds, of which about 390 (7%) showed an effect of 50% or more. The full list was thinned out, with strong results kept by preference. Starred links: 1 amine or outer side, 2 acyl side, 3 side chain; linkers in the order of their positions; H or OH if unused. Positions of bridges follow the written chain, without caps; N, C: chain ends. Non-standard residues stand in square brackets, D forms with d. Residues, ends and D or L forms follow the SMILES beside them. Chains are numbered I, II in the order given. Actinocin(9to1) = Cc1c2oc3c(C)ccc(C(=O)[*:1])c3nc-2c(C(=O)[*:2])c(N)c1=O; NMeV = CN[C@H](C(=O)O)C(C)C; Sar = CNCC(=O)O

The values that follow come from ChEMBL document CHEMBL4808148, “HDAC6 screening dataset using tau-based substrate in an enzymatic assay yields selective inhibitors and activators” (2021).

For assay [1], the target named is T1, Protein deacetylase HDAC6 (Homo sapiens) (UniProt Q9UBN7).
T1 sequence (whole entry): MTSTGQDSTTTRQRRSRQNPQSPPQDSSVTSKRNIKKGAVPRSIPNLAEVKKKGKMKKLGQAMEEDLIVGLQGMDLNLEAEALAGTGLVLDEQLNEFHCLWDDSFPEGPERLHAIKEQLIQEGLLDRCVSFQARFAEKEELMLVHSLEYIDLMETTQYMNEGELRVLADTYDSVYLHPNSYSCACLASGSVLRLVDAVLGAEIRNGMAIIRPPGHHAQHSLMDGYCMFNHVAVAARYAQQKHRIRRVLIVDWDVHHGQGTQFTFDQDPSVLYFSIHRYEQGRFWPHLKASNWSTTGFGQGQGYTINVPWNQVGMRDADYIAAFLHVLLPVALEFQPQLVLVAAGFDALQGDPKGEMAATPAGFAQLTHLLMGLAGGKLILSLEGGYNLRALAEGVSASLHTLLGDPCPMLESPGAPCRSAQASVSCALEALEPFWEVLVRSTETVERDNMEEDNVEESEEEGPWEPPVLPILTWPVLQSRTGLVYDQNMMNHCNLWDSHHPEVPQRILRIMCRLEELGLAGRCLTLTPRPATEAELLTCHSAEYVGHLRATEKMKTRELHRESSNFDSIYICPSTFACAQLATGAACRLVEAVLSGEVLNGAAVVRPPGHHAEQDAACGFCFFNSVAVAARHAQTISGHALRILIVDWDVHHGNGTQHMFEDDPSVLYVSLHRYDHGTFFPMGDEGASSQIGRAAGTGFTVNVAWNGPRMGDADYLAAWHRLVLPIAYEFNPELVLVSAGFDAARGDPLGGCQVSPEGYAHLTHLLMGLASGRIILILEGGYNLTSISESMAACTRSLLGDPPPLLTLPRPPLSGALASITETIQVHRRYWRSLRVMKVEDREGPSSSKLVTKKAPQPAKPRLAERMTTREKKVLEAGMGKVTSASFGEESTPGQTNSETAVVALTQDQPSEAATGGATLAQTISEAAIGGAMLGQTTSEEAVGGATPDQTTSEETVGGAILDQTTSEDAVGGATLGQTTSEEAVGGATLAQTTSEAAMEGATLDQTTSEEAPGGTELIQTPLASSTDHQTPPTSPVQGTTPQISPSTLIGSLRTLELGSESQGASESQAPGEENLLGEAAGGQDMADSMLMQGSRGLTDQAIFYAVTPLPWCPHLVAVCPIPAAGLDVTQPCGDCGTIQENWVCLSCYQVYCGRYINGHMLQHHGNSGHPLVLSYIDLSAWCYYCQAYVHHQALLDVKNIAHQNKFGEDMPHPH
Conditions: at 10 µM.

The target of assay [2] is Protein deacetylase HDAC6 (Homo sapiens) (UniProt Q9UBN7). Conditions: at 10 µM. The source holds these as a separate data set.

Regarding `O=c1c(-c2ccc(O)cc2)coc2cc(O)ccc12`, in assay [1], the inhibition (as a rule, the change of the read-out against control, counted positive when it falls) worked out at 101%.

In the case of `Cc1cc(-c2nc3cc(F)ccc3s2)ccc1NC(=O)[C@@H](N)CCCCN`, the inhibition in assay [1] is 28.4%.

As to `O=C1C=CC(=O)C2=C1C1c3ccccc3C2c2ccccc21`, in assay [1], the inhibition was found to be -5.86%.

On to `Cn1c(=O)c2c(ncn2CC(=O)Nc2ccc(-c3ccccc3)nn2)n(C)c1=O`, for which, in assay [1], the inhibition was 41.8%.

Regarding `Cc1ccc(-c2ccc(C)cn2)nc1`, the inhibition in assay [1] was determined as 100%.

Turning to `CN1c2c([nH]c(N)nc2=O)NC[C@@H]1CNc1ccc(C(=O)N[C@@H](CCC(=O)O)C(=O)O)cc1`, the inhibition in assay [1] is 11.1%.

`FC(F)(F)c1ccccc1-c1cc(C(F)(F)F)c2[nH]c(C3=NOC4(CCCCC4)C3)nc2c1`: the inhibition in assay [1] is -8.26%.

For the compound `Cc1ccc(-n2nc(C(C)(C)C)cc2NC(=O)Nc2ccc(OCCN3CCOCC3)c3ccccc23)cc1`, in assay [1], the inhibition was found to be 71.1%.

`O=C(O)CCCCCCCC(=O)O`: the inhibition in assay [1] was 29.8%.

As to `Cc1cccc(COc2cccc(/C=C3\C(=O)NN(c4ccccc4)C3=O)c2)c1`, the inhibition in assay [1] worked out at 6.83%.

In the case of `c1ccc(Oc2cccnc2)cc1`, the inhibition in assay [1] stood at 10.2%.

Consider `Cc1nc2ccc(Oc3ccc(F)cc3)cc2c(=O)n1C[C@H]1CCCN(C(C)C)C1`, for which, in assay [1], the inhibition came to 7.87%.

As to `Cn1cnc2[nH]c(=O)[nH]c(=O)c21`, the inhibition in assay [1] worked out at 9.47%.

On to `CCN(CC)c1ccc(/C=N/NC(=O)c2ccc(O)cc2)cc1`, for which, in assay [1], the inhibition stood at 80%.

For the compound `NC(=O)C[C@H](N)C(=O)O`, in assay [1], the inhibition is 16.2%.

As to `COc1ccc(-c2cc(=O)c3c(O)cc(O[C@@H]4O[C@H](CO[C@@H]5O[C@@H](C)[C@H](O)[C@@H](O)[C@H]5O)[C@@H](O)[C@H](O)[C@H]4O)cc3o2)cc1O`, the inhibition in assay [1] was 30.2%.

Turning to `O=C(NCC1(N2CCN(c3ccccc3)CC2)CCOCC1)c1cccnc1Sc1ccccc1`, in assay [1], the inhibition is 8.43%.

Turning to `C[C@H]1CC[C@H](n2c3cnccc3c3cnc(Nc4ccc5c(n4)CCN(C(=O)CO)C5)nc32)CC1`, in assay [1], the inhibition came to -9.6%.

As to `CONC(=N)c1ccc(-c2ccc(-c3ccc(C(=N)NOC)cc3)o2)cc1`, in assay [1], the inhibition is 28.6%.

On to `Nc1cc(C(F)(F)F)c(-c2nc(N3CCOCC3)nc(N3CCOCC3)n2)cn1`, for which the inhibition in assay [1] turned out to be -6.25%.

As for `COc1ccc2nc3[nH]nc(C)c3c(NCCOCCO)c2c1`, the inhibition in assay [1] turned out to be 0.89%.

Consider `O=C(Nc1ccc([N+](=O)[O-])cc1Cl)c1cc(Cl)ccc1O`, for which the inhibition in assay [1] turned out to be 93.1%.

Consider “CHLOROPHYLLIDECOPPER COMPLEX SODIUM SALT, CHEMBL5308389”, for which the inhibition in assay [2] worked out at 8.12%.

Consider “Chlorophyllin (sodium copper salt), CHEMBL5308389”, for which the inhibition in assay [2] turned out to be 19.3%.

On to BISMUTH SUBSALICYLATE, CHEMBL1120, for which, in assay [2], the inhibition came out at 12.2%.

Consider `COc1ccc(CC(=O)NC(N/C(=N/C#N)Nc2cccc3ncccc23)C(C)(C)C)cc1OC` (configuration not stated), for which, in assay [1], the inhibition came to 17.5%.

As for `O=[N+]([O-])c1cccc2c(Br)n[nH]c12`, in assay [1], the inhibition is -0.83%.

With `CCC(=O)NC1Cc2ccccc2C(c2ccccc2)C1` (configuration not stated), the inhibition in assay [1] came out at 0.79%.

Regarding `O=c1c(O)c(-c2ccc(O)c(O)c2)oc2cc(O)ccc12`, the inhibition in assay [1] turned out to be 97.4%.

Consider `C[N+](C)(C)CC[N+]1(C)Cc2c(Cl)c(Cl)c(Cl)c(Cl)c2C1`, for which the inhibition in assay [1] was 10.9%.

For the compound `CCOc1nc2cccc(C(=O)O)c2n1Cc1ccc(-c2ccccc2-c2nnn[nH]2)cc1`, the inhibition in assay [1] is -9.37%.

In the case of `C=CCNc1nc(NCC=C)nc(N2CCN(C(c3ccc(F)cc3)c3ccc(F)cc3)CC2)n1`, the inhibition in assay [1] is -4.35%.

As to `O=C(O)c1cc2occc2[nH]1`, the inhibition in assay [1] is 21.7%.

`CCC(C)C(CC)C(N)=O` (configuration not stated): the inhibition in assay [1] was found to be 2.6%.

For `Cn1c(NC[C@@H](N)Cc2ccccc2)nc(-c2ccncc2)c(-c2ccc3ccccc3c2)c1=O`, the inhibition in assay [1] came to 0.59%.

As to `CC1=NN(c2ccccc2)C(=O)C1`, in assay [1], the inhibition was -9.97%.

For the compound `CCCCNNC(=O)c1ccc(Br)cc1`, the inhibition in assay [1] is 35.4%.

Turning to `CCOc1ccccc1OCC1CNCCO1` (configuration not stated), the inhibition in assay [1] is -0.93%.

`Cc1c2oc3c(C)ccc(C(=O)N[C@@H]4C(=O)N[C@@H](C(C)C)C(=O)N5CCC[C@H]5C(=O)N(C)CC(=O)N(C)[C@@H](C(C)C)C(=O)O[C@@H]4C)c3nc-2c(C(=O)N[C@@H]2C(=O)N[C@@H](C(C)C)C(=O)N3CCC[C@H]3C(=O)N(C)CC(=O)N(C)[C@@H](C(C)C)C(=O)O[C@@H]2C)c(N)c1=O` (I: TVP[Sar][NMeV] / II: TVP[Sar][NMeV]; ester I:1-I:C, II:1-II:C; linker I:N-II:N via Actinocin(9to1)): the inhibition in assay [1] worked out at 21%.

As for `CCCCCCCC/C=C\CCCCCCCC(=O)NCCc1ccc(O)c(O)c1`, the inhibition in assay [1] is 29.4%.

Regarding `N[C@@H](Cc1ccc(B(O)O)cc1)C(=O)O`, in assay [1], the inhibition was 0.83%.

Regarding `NS(=O)(=O)c1nn2cc(-c3ccccc3)nc2s1`, the inhibition in assay [1] came to 96.2%.

Regarding `C[C@H]1CC[C@@]2(OC1)O[C@H]1C[C@H]3[C@@H]4CC[C@@H]5C[C@@H](O)CC[C@]5(C)[C@H]4CC[C@]3(C)[C@H]1[C@@H]2C`, the inhibition in assay [1] was found to be 5.04%.

Consider `CN(C)CCC=C1c2ccccc2COc2ccccc21`, for which, in assay [1], the inhibition was -7.53%.

In the case of `CCCCOc1ccc(CC(=O)NO)cc1`, the inhibition in assay [1] was 73%.

Consider `O=c1[nH]cnc2c1cnn2[C@@H]1O[C@H](CO)[C@@H](O)[C@H]1O`, for which, in assay [1], the inhibition was determined as 20.8%.

For the compound `C[C@@H]1OC(O)[C@H](O)[C@H](O)[C@H]1O` (some centres not stated), the inhibition in assay [1] was 8.33%.
